# DT40 TDP1 no CPT: qHTS for Inhibitors of human tyrosyl-DNA phosphodiesterase 1 (TDP1): qHTS in cells in absence of CPT | DT40 Tdp1-/- hTDP1 cells, no CPT, ATP luminescence, 48 h | Potency, µM (top dose mostly 46.2 µM), inactives show at the top dose activity change, negative = growth inhibition, actives largely listed as inhibitors | 15% of 420,000 active; also: potency is read from the fitted curve at half-maximal effect; nearly all actives have a fitted effect of over 55% in size
#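 Seeded 400 DT40-hTDP1 cells/well (vehicle DMSO, no 20 nM CPT); pinned compounds; ≥48 hr at 37 °C; CellTiter-Glo luminescence as viability measure.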
# IL-1B inflam inh: blocks inflammasome-driven IL-1 beta release; THP-1 LPS/ATP IL-1B secretion, AlphaLISA, 16 h; active compounds read low; activity change, % at 57.5 µM; 4.7% of 360,000 active; AID 743279; in the data active = activity change below about -50%; inconclusive = mostly about -30% to -49%
#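 Secreted IL-1B measured by AlphaLISA bead assay after 16 h compound exposure of THP-1 cells; compounds (final up to 57.5 uM) added 1 h before LPS (250 ng/mL) and ATP (1.25 mM) stimulation; lower signal means less secretion.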
# HT1080NT lethal: kills 2HG-producing HT-1080-NT fibrosarcoma cells. HT-1080-NT fibrosarcoma viability, CellTiter-Glo ATP luminescence, 48 h. Potency, µM (highest dose often 46.1 µM), for inactives: top-dose activity, negative = less viability, usual class: cytotoxic. 1.6% of 360,000 active;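 also: NT is the 2HG producing partner of a matched IDH1 knockdown line; potency is read from the fitted curve at half-maximal effect; 0% = DMSO-treated cells and -100% = media-only wells without cells; nearly all actives have a fitted effect of over 55% in size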
#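 Toxicity toward the 2HG-producing NT line was scored as %Activity, normalised to DMSO and no-cell wells, from CellTiter-Glo luminescence after 48 hours' treatment.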
# TDP1 cell CPT: growth inhibition of DT40 Tdp1-/-;hTDP1 cells with camptothecin (screen for TDP1 inhibitors); Potency, µM (highest dose often 46.2 µM), without a hit: at the top dose activity change, negative = growth inhibition, actives largely listed as inhibitors; 12% of 420,000 active; chicken DT40 Tdp1-/-;hTDP1 cells + 20 nM CPT, ATP luminescence, 48 h; also: potency is read from the fitted curve at half-maximal effect; nearly all actives have a fitted effect of over 55% in size
#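 Cell growth measured by CellTiter-Glo luminescence after a minimum 48 h, 37 C compound exposure with 20 nM CPT in Tdp1-knockout DT40 cells stably expressing hTDP1, seeded 400/well; qHTS titration format.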
# HT1080 IDH1KD tx: toxicity to HT-1080 IDH1 knockdown cells (counter line) | 2% of 360,000 active | HT-1080 IDH1 knockdown viability, ATP luminescence, 48 h | AID 686971 | Potency, µM (series often up to 46.1 µM), without a hit: top-dose activity, negative = toxicity, hits mostly cytotoxic;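 also: potency is read from the fitted curve at half-maximal effect; 0% = DMSO wells and -100% = cell-free medium wells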
#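 % activity derives from luminescence (CellTiter-Glo), normalised to DMSO and no-cell wells. HT-1080-IDH1KD cells, 750/well, had 48 h compound exposure at 37 °C.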
# Active calls of the source: *; i = inactive; ? = inconclusive; . = not tested or not shown; [ ] = another dose, or the depositor's remark. Shown are actives, neighbours in structure and some others; about 19% of the full set was active somewhere. Unless noted, calls follow the shape of the dose curve; as a rule, active = well fitted curve in the direction sought with a large enough effect; inconclusive = small, poorly fitted or top-dose-only effect, or another doubt; inactive = no such curve, though single readings can be large; an effect the other way counts as inactive or inconclusive. Unless noted, % is scaled to controls: 0 for no effect and ±100 for the full control effect.
SMILES,DT40 TDP1 no CPT,IL-1B inflam inh,HT1080NT lethal,TDP1 cell CPT,HT1080 IDH1KD tx
O=C1CN(C(=O)COC(=O)c2ccc(N3CCCCCC3)c([N+](=O)[O-])c2)c2ccccc2N1,-26%,22,-5%,3%,-3%
COc1cccc(CN2C(=O)C(C)N(C(=O)c3c(F)cccc3F)c3ccccc32)c1 (stereo unspecified),10µM*,-14,?,23µM*,-26%
O=C(CC1Sc2ncnn2C1=O)Nc1ccccc1 (stereo unspecified),15µM*,-6,14%,7.3µM*,-1%
CC1CCCN(C(=O)CSc2nnc3ccccn23)C1 (stereo unspecified),?,0,1%,-9%,1%
COc1ccc(S(=O)(=O)Nc2cc3c(cc2C(C)=O)OCO3)cc1,4.6µM*,21,?,10µM*,18µM*
CCc1c(C)sc2c1CCN(Cc1ccccc1)C2c1ccccc1 (stereo unspecified),2.9µM*,.,.,7.3µM*,.
CCCCOC(=O)c1ccc(NC(=O)Cc2coc3ccc(C(C)C)cc23)cc1,23µM*,.,.,26µM*,.
COc1cccc(NS(=O)(=O)c2c(C)n(C)c(=O)n(C)c2=O)c1,9%,13,2%,-2%,3%
Cc1cc(NC(=O)c2ccc3c(c2)OCO3)ccc1NC(=O)c1ccco1,?,.,?,?,18µM*
CCC(C)(C)NC(=O)C(c1ccc(C)cc1)N(CCN1CCOCC1)C(=O)CNC(=O)c1cccs1 (stereo unspecified),-24%,2,2%,?,-8%
CCOc1ccccc1N(CC(=O)Nc1ccc(OC)cc1OC)S(=O)(=O)c1ccccc1,26µM*,0,9%,?,-10%
O=C(/C=C/c1ccccc1)N1CCN(CCN2C(=O)c3cccc4cccc(c34)C2=O)CC1,7.3µM*,-25,-4%,7.3µM*,6%
Fc1ccc(-c2nc3ccncc3[nH]2)cc1,-14%,-5,-7%,-23%,-4%
COc1cccc(NC(=S)NC(Cc2ccccc2)c2ccccc2)c1 (stereo unspecified),16µM*,-7,-19%,?,-27%
Cc1ccc(C)c(OCCCNC2CCCC2)c1C,9.2µM*,-8,-29%,23µM*,-4%
CCCCCN(C(=O)CCC(=O)OCCOc1cccc(Cl)c1)c1c(N)n(CCCC)c(=O)[nH]c1=O,13µM*,-7,3%,?,-5%
CN(CC(=O)NC(=O)NCc1ccccc1)CC(=O)Nc1ccc(Cl)c(Cl)c1,?,-8,-26%,26µM*,?
Cc1ccc(NC(=O)CN2C(=O)NC3(CCc4ccccc43)C2=O)cc1Cl (stereo unspecified),26µM*,1,-26%,-25%,-4%[9.24 µM]
COc1ccc(C(=O)OCC(=O)NC2CC2)cc1[N+](=O)[O-],23%,-12,5%,-8%,3%
C/C(=N\NC(N)=S)C1=CCC2C3CC[C@H]4CC(O)CC[C@]4(C)C3CC[C@]12C (stereo partly specified),5.2µM*,-52*,-22%,18µM*,-4%
CCCc1cc(=O)[nH]c(Nc2cc(Cl)ccc2OC)n1,-13%,.,.,2%,.
CCOC(=O)c1ccc(Nc2nc(N)c3cc(OC)c(OC)cc3n2)cc1,21µM*,-10,-2%,7.3µM*,0%
O=C(Nc1ccc2cn[nH]c2c1)c1c(Cl)cccc1Cl,?,11,-8%,-18%,-3%
Cc1nc2ccc(NC(=O)c3cccc(S(=O)(=O)N4CC(C)OC(C)C4)c3)cc2s1 (stereo unspecified),12µM*,11,-5%,7.3µM*,-8%
Cc1ncc2c(c1CNS(=O)(=O)N(C)C)CCN(C(=O)/C=C/c1ccccc1)C2,-9%,.,.,6%[9.04 µM],.
SMILES,DT40 TDP1 no CPT,IL-1B inflam inh,HT1080NT lethal,TDP1 cell CPT,HT1080 IDH1KD tx
O=C1c2[nH]nc(-c3ccccc3O)c2C(c2cccc(Cl)c2)N1CC1CCCO1 (stereo unspecified),18µM*,-9,-28%,?,?
N#Cc1ccc(CN(c2ccncc2)S(=O)(=O)c2ccccc2)cc1,-12%,-2,27%,3%,3%
O=C(Nc1ccc(Cc2ccncc2)cc1)c1ccc([N+](=O)[O-])o1,?,-96*,3.7µM*,?,5.2µM*
Cc1cccc(NC(=O)CC2SC(=O)N(c3ccccc3)C2=O)c1 (stereo unspecified),5.2µM*,8,3%,4.6µM*,10%
OC(CBr)C[n+]1cc(Br)cc2ccccc21 (stereo unspecified),8.9µM*,.,.,7.1µM*,.
CC(=O)c1ccc(NC(=O)c2ccc(C)c(S(=O)(=O)N3CCOCC3)c2)cc1,?,20,-20%,1%,-10%
COc1ccc(C(=O)N2CCN(C)C(=O)[C@@H]2C)cc1OC1CCN(C(C)C)CC1,-8%,14,1%,-16%,3%
O=C(Cc1ccccc1)NNC(=O)c1cnccn1,-5%,-6,6%,4%,15%
CCc1cccc(C)c1NC(=O)c1ccc2c(c1)CCN2S(C)(=O)=O,-29%,-9,-8%,-27%,-17%
COC(=O)Cc1ccc(NC(=S)N2CCN(c3cc(Cl)ccc3C)CC2)cc1,?,6,-3%,?,-16%
CCCCCCCn1ccc(=N)cc1,0.52µM*,?,?,0.52µM*,?
Cc1ccc(S(=O)(=O)N2CCc3cc(C(=O)Nc4ccc(C)c(C)c4)ccc32)cc1,-23%,.,.,-21%,.
N#Cc1cnn(-c2nc(SCc3ccccc3)nc3sc4c(c23)CCCC4)c1N,4%,17,-25%,-20%,-24%
C=CCC(NCc1ccccc1)c1ccc(OC)cc1 (stereo unspecified),26µM*,-11,-14%,?,-7%

# High-throughput results deposited in PubChem BioAssay by National Center for Advancing Translational Sciences (NCATS).
